# This is a sample that favours compounds with a hit; in the whole collection about 19% have one here.
# HT1080NT lethal: kills 2HG-producing HT-1080-NT fibrosarcoma cells | Potency, µM (series often up to 46.1 µM), for inactives: at the top dose activity, negative = less viability, most hits filed as cytotoxic | 360,000 tested, 1.6% active | HT-1080-NT fibrosarcoma viability, CellTiter-Glo ATP luminescence, 48 h;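 further: NT is the 2HG producing partner of a matched IDH1 knockdown line; potency means the concentration at half of the fitted maximal effect; 0% = DMSO-treated cells and -100% = media-only wells without cells; nearly all actives have a fitted effect of over 55% in size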
#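 750 cells/well, RPMI + 5% FBS; 2 h settle, compound pin-transfer, 48 h at 37 degrees C. CellTiter-Glo 10 min RT, luminescence. Normalized to DMSO and media-only wells.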
# TDP1 cell CPT: DT40-hTDP1 cell growth loss with CPT | chicken DT40 Tdp1-/-;hTDP1 cells + 20 nM CPT, ATP luminescence, 48 h | 420,000 tested, 12% active | Potency, µM (series often up to 46.2 µM), inactives show top-dose activity change, negative = growth inhibition, most hits filed as inhibitors; further: potency means the concentration at half of the fitted maximal effect; nearly all actives have a fitted effect of over 55% in size
#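 Chicken DT40 Tdp1-/- cells complemented with human TDP1, 400 cells/well, exposed to compounds plus 20 nM camptothecin for at least 48 h at 37 C; viability read as ATP content by CellTiter-Glo luminescence.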
# TDP1 cell noCPT: qHTS for Inhibitors of human tyrosyl-DNA phosphodiesterase 1 (TDP1): qHTS in cells in absence of CPT | DT40 Tdp1-/- hTDP1 cells, no CPT, ATP luminescence, 48 h | Potency, µM (highest dose often 46.2 µM), without a hit: at the highest dose activity change, negative = growth inhibition, usual class: inhibitors | 420,000 tested, 15% active; further: potency means the concentration at half of the fitted maximal effect; nearly all actives have a fitted effect of over 55% in size
#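 Camptothecin absent (DMSO only). Human TDP1-complemented DT40 knockout cells, 400 cells/well, 37 °C for minimum 48 hr; ATP measured via CellTiter-Glo, 30 min dark incubation, luminescence.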
# HT1080 IDH1KD tx: HT-1080 IDH1 knockdown cell toxicity (counter line); 360,000 tested, 2% active; HT-1080 IDH1 knockdown viability, ATP luminescence, 48 h; Potency, µM (titrated, usually from 46.1 µM), inactives show at the top dose activity, negative = toxicity, usual class: cytotoxic; AID 686971;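 further: potency means the concentration at half of the fitted maximal effect; 0% = DMSO wells and -100% = cell-free medium wells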
#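 HT-1080-IDH1KD cells (IDH1 knocked down), 750/well in RPMI with 5% FBS, treated with compound 48 h at 37 degrees C. Viability by CellTiter-Glo luminescence, normalised to DMSO and no-cell wells; concentration-response curves classed.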
# IL1B secr inh: blocks inflammasome-driven IL-1 beta release. THP-1 LPS/ATP IL-1B secretion, AlphaLISA, 16 h; active compounds read low. 360,000 tested, 4.7% active. activity change, % at 57.5 µM. AID 743279; in the data active means activity change below about -50%; inconclusive means mostly about -30% to -49%
#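 THP-1 cells pretreated 1 hr with compounds (up to 57.5 uM final), then stimulated with LPS (250 ng/mL final) plus ATP (1.25 mM final); secreted IL-1B measured by AlphaLISA after 16 hr, decreased signal indicating inhibition.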
# uPA generation: blocks generation of uPA at the cell surface; Potency, µM (highest dose often 38.3 µM), without a hit: top-dose activity change, negative = inhibition, actives largely listed as inhibitors; 330,000 tested, 0.31% active; cell surface uPA generation assay, qHTS; active means well fitted inhibition curve with a large enough effect; inconclusive means small, poorly fitted or top-dose-only effect; inactive means no such curve, though single readings can be large or run the other way; tested in mouse RAW 264.7 cells; further: potency means the concentration at half of the fitted maximal effect; nearly all actives have a fitted effect of over 55% in size
# Active calls of the source: *; ? = inconclusive; . = not tested or not shown; [ ] = another dose, or the depositor's remark. Unless noted, the call rests on the fitted dose curve; in most records, active means well fitted curve in the direction sought with a large enough effect; inconclusive means small, poorly fitted or top-dose-only effect, or another doubt; inactive means no such curve, though single readings can be large; an effect the other way counts as inactive or inconclusive. Unless noted, on the % scale 0 is the no-effect control and ±100 the full control effect.
SMILES,HT1080NT lethal,TDP1 cell CPT,TDP1 cell noCPT,HT1080 IDH1KD tx,IL1B secr inh,uPA generation
CN(C)S(=O)(=O)c1cccc(NC(=O)c2ccccc2OCc2ccc(F)cc2)c1,-9%,15µM*,?,-12%,41,.
CC1=CC(=O)C(Sc2ccc(C)cc2)=CC1=O,21µM*,1.8µM*,1.6µM*,?,-78*,.
CCOC(=O)Cc1csc(NC(=S)NC(=O)c2ccc(F)cc2)n1,-3%,-1%,-24%,11%,-12,-1%
O=C(CN1c2ccccc2Sc2ccccc21)NNC(=O)Nc1ccc(Cl)c(Cl)c1,21µM*,0%,-46%,?,-92*,6%
NS(=O)(=O)c1ccc(N2N=C(c3ccccc3)CC2c2ccc(Br)cc2)cc1 (stereo not drawn),?,?,?,?,-25,.
COc1ccc2nc(Nc3nc(C)c(C(C)=O)s3)sc2c1,-22%,?,16µM*,?,-27,-12%
CCNc1c(NS(=O)(=O)c2ccc(F)c(Cl)c2)c(=O)oc2ccccc12,-2%,7%,3%,6%,6,3%
COc1ccc(CNCC(O)(c2ccccc2)c2ccccc2)cc1,-9%,?,18µM*,-20%,-78*,3%
Cc1c(C(=O)NCCSc2ccc(Cl)cc2)cccc1[N+](=O)[O-],-2%,-14%,-29%,-11%,-20,-2%
Cc1cccn2c(=O)c(/C=C(\C#N)C(N)=O)c(N3CCN(c4ccccc4)CC3)nc12,-27%,?,6.5µM*,?,3,-1%
O=C(CNCc1ccc(Cl)cc1)Nc1cc(S(=O)(=O)N2CCCC2)ccc1Cl,4%,21µM*,?,-2%,-3,0%
CC1(C)NC(=O)N(CC(=O)N2CCN(c3cccc(C(F)(F)F)c3)CC2)C1=O,3%,?,?,0%,10,-18%
COc1cc(C2Nc3ccc4ncccc4c3C3=C2C(=O)CCC3)ccc1O (stereo not drawn),?,5.8µM*,3.7µM*,5.8µM*,9,-10%
COc1cccc(-c2cc(C(F)(F)F)nc(N3CCN(c4ccccc4)CC3)n2)c1,?,3%,?,3%,-5,2%
COc1ccccc1N(CC(=O)NCCSc1ccccc1)S(C)(=O)=O,9%,-10%,-12%,-1%,0,0%
CCc1nc(N2CCN(C(=O)CCl)CC2)c2c3c(sc2n1)CC(C)CC3 (stereo not drawn),21µM*,3.3µM*,6.5µM*,21µM*,-96*,-14%
N[C@@H](CC(=O)O)C(=O)O,.,-13%,-9%,.,.,.
COc1cccc(NC(=S)NCc2cccs2)c1,2%,?,?,3%,1,-8%
O=[N+]([O-])c1ccc(-c2csc(Nc3ccccc3)n2)cc1,-21%,?,13µM*,-24%,.,.
Cc1ccc(NC(=O)C2CCCN(c3nc4ccccc4s3)C2)c(C)c1 (stereo not drawn),.,-27%,-27%,.,.,.
CCCCCCc1cc2cc(C(=O)Nc3ccccc3)c(=O)oc2cc1O,?,3.3µM*,3.7µM*,?,-3,3%
COc1cccc(NC(=O)COc2ccccc2C(=O)Nc2ccccc2)c1,-8%,?,?,-10%,.,.
CCCC(C)(C)C(=O)N1CCC1(C)C(=O)Nc1cccc2ccccc12 (stereo not drawn),-7%,21µM*,10µM*,-25%,10,.
Oc1ccc(N=Nc2n[nH]c(-c3ccc(Cl)cc3)n2)cc1,-24%,?,16µM*,-24%,0,-26%
O=C(Nc1ccc(S(=O)(=O)N2CCCCCC2)cc1)c1ccco1,0%,-9%,-22%,17%,1,-1%
SMILES,HT1080NT lethal,TDP1 cell CPT,TDP1 cell noCPT,HT1080 IDH1KD tx,IL1B secr inh,uPA generation
COc1ccc(/C=C2\SC(=S)N(CCCC(=O)Nc3ccc(C(=O)O)cc3)C2=O)cc1OC,-1%,-14%,-11%,-2%,-4,0%
COc1ccc(-c2[nH]ncc2Oc2ccccc2OC)c(O)c1,?,?,?,?,14,.
COc1ccc(CCNC(=O)CN(C)S(=O)(=O)c2cccs2)cc1,5%,3%,-22%,28%,-10,0%
COc1ccc(NC2=CC(=O)CC(c3ccc(C)cc3)C2)c(OC)c1 (stereo not drawn),2%,?,?,-1%,13,-1%
S=c1[nH]nc(CSCCOc2ccccc2)o1,17%,-7%,-29%,11%,19,0%
CCN(CC)C(=O)CSc1nc(O)cc(=O)n1-c1ccccc1OC,1%,-1%,-1%,0%,-26,4%
CCN(CC)CCn1c(=O)n(-c2ccc(Cl)cc2)c(=O)c2c3c(sc21)CN(C)CC3,-29%,29µM*,21µM*,-21%,-25,7%
CC(=O)CSc1nnc2[nH]c(=O)cc(N)n12,.,2%,0%,.,.,.
COC(=O)C1=C(C)N(Cc2ccccc2)C(=NCc2cccc(C(F)(F)F)c2)N[C@H]1c1cccc(C(F)(F)F)c1,?,3.3µM*,3.7µM*,?,-101*,0%
O=C(CSc1ncnc2sc3c(c12)CCCC3)c1ccco1,-9%,?,?,-13%,-2,-3%
Cc1ccc(-n2c(O)c(C=Nc3ccccc3-c3n[nH]c(=S)[nH]c3=O)c3ccccc3c2=O)cc1C,?,?,?,?,14,3%
CC(=O)c1ccccc1OC(=O)c1ccc([N+](=O)[O-])o1,-3%,?,-24%,-1%,3,-3%
CC/C(=N\NC(=O)CCC(=O)NCc1ccccc1)c1ccc(O)cc1,1%,2.9µM*,4.1µM*,-14%,12,-4%
Cc1ccc(OCC(=O)Nc2ccc3c(c2)nc(CCN2CCCCC2)n3C)cc1,12%,?,?,6%,-61*,0%
COc1ccc(OCCCCn2c(-c3ccc(Cl)cc3)nc3ccccc3c2=O)cc1,.,-27%,?,.,.,.
O=C(C[C@@H]1C=C[C@H](NS(=O)(=O)c2ccccc2F)[C@@H](CO)O1)NCCCN1CCOCC1,20%,-6%,6%,25%,25,.
Cc1ccccc1NC(=O)Nc1ccccc1Br,-3%,10µM*,?,9%,10,-15%
COc1ccc(C(=O)CSc2nn3c(=O)c(C(C)(C)C)nnc3s2)cc1,-26%,?,?,?,-58*,-13%
O=c1c2ccccc2nc(/C=C/c2ccc3c(c2)OCO3)n1CCCO,?,-4%,?,6.5µM*,-56*,1%
N#CCC(CNc1ncc(C(F)(F)F)cc1Cl)OC(=O)c1ccc(Cl)cc1Cl (stereo not drawn),?,-9%,-26%,-3%[9.24 µM],?,-26%
